Data taken from PubChem BioAssay AID1159580 (chemical genetic matrix, 2015).
About 2,000 (36%) of roughly 5,500 compounds were called active. About 18% were inconclusive and are not listed. No stated cut-off is given here; in the data, active means normalized growth mostly below about 0.91 (no sharp cut-off); inconclusive means no clear call, values can overlap the other calls; inactive means mostly above about 0.92. The list shows a part of the results.

Assay: chemical genetic growth profiling, strain panel (AID 1159580);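 further: tested at 20 µM; growth read once vehicle control cultures reached saturation at 30 °C; 1 = growth at the plate median or of vehicle wells; lower values mean less growth of the strain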
Conditions: growth OD

Measured: normalized growth

C[N+](C)(C)CC(O)CC(=O)O (stereo unspecified)
inactive: S. cerevisiae deletion strains, locus YKL009W, strain mrt4, hits give low values 1.03 | S. cerevisiae deletion strains, locus YKL068W, hits give low values 1 | S. cerevisiae deletion strains, locus YKL085W, strain MDH1 (second series), hits give low values 1.02 | S. cerevisiae deletion strains, locus YKL085W, strain MDH1, hits give low values 1.02 | S. cerevisiae deletion strains, locus YKL160W, strain elf1, hits give low values 0.982 | S. cerevisiae deletion strains, locus YKL190W, strain CNB1, hits give low values 1.01 | S. cerevisiae deletion strains, locus YKR001C, strain vps1, hits give low values 0.993 | S. cerevisiae deletion strains, locus YKR026C, strain gcn3, hits give low values 0.98 | S. cerevisiae deletion strains, locus YKR091W, strain srl3, hits give low values 0.977 | S. cerevisiae deletion strains, locus YLL001W, strain dnm1, hits give low values 0.975 | S. cerevisiae deletion strains, locus YLL026W, hits give low values 0.991 | S. cerevisiae deletion strains, locus YLL041C, strain sdh2, hits give low values 0.985 | S. cerevisiae deletion strains, locus YLR027C, strain aat2, hits give low values 0.982 | S. cerevisiae deletion strains, locus YLR039C, strain RIC1, hits give low values 1 | S. cerevisiae deletion strains, locus YLR058C, strain SHM2, hits give low values 1.01 | S. cerevisiae deletion strains, locus YLR102C, strain apc9, hits give low values 0.997 | S. cerevisiae deletion strains, locus YLR113W, strain HOG1, hits give low values 0.994 | S. cerevisiae deletion strains, locus YLR221C, strain rsa3, hits give low values 1.03 | S. cerevisiae deletion strains, locus YLR258W, strain gsy2, hits give low values 0.981 | S. cerevisiae deletion strains, locus YLR262C, strain YPT6 (second series), hits give low values 1.01 | S. cerevisiae deletion strains, locus YLR262C, strain YPT6, hits give low values 1.02 | S. cerevisiae deletion strains, locus YLR268W, strain sec22, hits give low values 0.992 | S. cerevisiae deletion strains, locus YLR320W, strain mms22, hits give low values 0.978 | S. cerevisiae deletion strains, locus YLR330W, strain CHS5, hits give low values 1.01 | S. cerevisiae deletion strains, locus YLR342W, strain FKS1 (second series), hits give low values 0.996 | S. cerevisiae deletion strains, locus YLR342W, strain FKS1, hits give low values 0.964 | S. cerevisiae deletion strains, locus YLR357W, strain rsc2, hits give low values 0.988 | S. cerevisiae deletion strains, locus YLR370C, strain arc18, hits give low values 0.973 | S. cerevisiae deletion strains, locus YLR371W, strain rom2, hits give low values 0.999 | S. cerevisiae deletion strains, locus YLR384C, strain iki3, hits give low values 0.967 | S. cerevisiae deletion strains, locus YLR418C, strain cdc73, hits give low values 0.993 | S. cerevisiae deletion strains, locus YML016C, strain PPZ1, hits give low values 1 | S. cerevisiae deletion strains, locus YML032C, strain rad52, hits give low values 1 | S. cerevisiae deletion strains, locus YML120C, strain ndi1, hits give low values 0.998 | S. cerevisiae deletion strains, locus YML124C, strain tub3, hits give low values 1 | S. cerevisiae deletion strains, locus YMR058W, strain fet3, hits give low values 0.991 | S. cerevisiae deletion strains, locus YMR078C, strain ctf18, hits give low values 0.998 | S. cerevisiae deletion strains, locus YMR125W, strain sto1, hits give low values 0.969 | S. cerevisiae deletion strains, locus YMR129W, hits give low values 0.991 | S. cerevisiae deletion strains, locus YMR205C, strain PFK2, hits give low values 0.989 | S. cerevisiae deletion strains, locus YMR223W, strain ubp8, hits give low values 1.01 | S. cerevisiae deletion strains, locus YMR231W, strain pep5, hits give low values 0.983 | S. cerevisiae deletion strains, locus YMR263W, strain SAP30, hits give low values 1.01 | S. cerevisiae deletion strains, locus YMR307W, strain GAS1, hits give low values 0.949 | S. cerevisiae deletion strains, locus YNL067W, strain RPL9B, hits give low values 1 | S. cerevisiae deletion strains, locus YNL071W, strain lat1, hits give low values 0.992 | S. cerevisiae deletion strains, locus YNL128W, strain TEP1, hits give low values 1.01 | S. cerevisiae deletion strains, locus YNL153C, strain GIM3, hits give low values 1.01 | S. cerevisiae deletion strains, locus YNL183C, strain NPR1, hits give low values 0.922 | S. cerevisiae deletion strains, locus YNL209W, strain ssb2, hits give low values 0.989 | S. cerevisiae deletion strains, locus YNL233W, strain BNI4, hits give low values 1 | S. cerevisiae deletion strains, locus YNL248C, strain rpa49, hits give low values 0.98 | S. cerevisiae deletion strains, locus YNL250W, strain rad50, hits give low values 0.995 | S. cerevisiae deletion strains, locus YNL271C, strain bni1, hits give low values 0.996 | S. cerevisiae deletion strains, locus YNL298W, strain CLA4, hits give low values 0.984 | S. cerevisiae deletion strains, locus YNL307C, strain MCK1, hits give low values 1.01 | S. cerevisiae deletion strains, locus YNL322C, strain KRE1 (second series), hits give low values 0.963 | S. cerevisiae deletion strains, locus YNL322C, strain KRE1, hits give low values 1 | S. cerevisiae deletion strains, locus YNR049C, strain mso1, hits give low values 0.981 | S. cerevisiae deletion strains, locus YNR052C, strain pop2, hits give low values 0.994 | S. cerevisiae deletion strains, locus YOL006C, strain TOP1, hits give low values 1.03 | S. cerevisiae deletion strains, locus YOL012C, strain htz1 0.718 | S. cerevisiae deletion strains, locus YOL147C, strain pex11, hits give low values 1.01 | S. cerevisiae deletion strains, locus YOR001W, strain rrp6, hits give low values 0.999 | S. cerevisiae deletion strains, locus YOR061W, strain CKA2, hits give low values 1.01 | S. cerevisiae deletion strains, locus YOR069W, strain VPS5, hits give low values 1 | S. cerevisiae deletion strains, locus YOR070C, strain gyp1, hits give low values 0.993 | S. cerevisiae deletion strains, locus YOR080W, strain dia2, hits give low values 0.987 | S. cerevisiae deletion strains, locus YOR083W, strain WHI5, hits give low values 0.989 | S. cerevisiae deletion strains, locus YOR106W, strain vam3, hits give low values 0.968 | S. cerevisiae deletion strains, locus YOR136W, strain idh2, hits give low values 0.991 | S. cerevisiae deletion strains, locus YOR144C, strain elg1, hits give low values 1 | S. cerevisiae deletion strains, locus YOR184W, strain ser1, hits give low values 1.01 | S. cerevisiae deletion strains, locus YOR231W, strain MKK1, hits give low values 0.989 | S. cerevisiae deletion strains, locus YOR265W, strain rbl2, hits give low values 0.996 | S. cerevisiae deletion strains, locus YOR270C, strain vph1, hits give low values 1.01 | S. cerevisiae deletion strains, locus YOR290C, strain snf2, hits give low values 0.977 | S. cerevisiae deletion strains, locus YOR316C, strain cot1, hits give low values 1 | S. cerevisiae deletion strains, locus YPL051W, strain arl3, hits give low values 0.982 | S. cerevisiae deletion strains, locus YPL055C, strain LGE1, hits give low values 1.04 | S. cerevisiae deletion strains, locus YPL078C, strain atp4, hits give low values 0.986 | S. cerevisiae deletion strains, locus YPL106C, strain sse1, hits give low values 0.978 | S. cerevisiae deletion strains, locus YPL240C, strain hsp82, hits give low values 1 | S. cerevisiae deletion strains, locus YPL241C, strain CIN2, hits give low values 1 | S. cerevisiae deletion strains, locus YPL256C, strain CLN2, hits give low values 0.983 | S. cerevisiae deletion strains, locus YPR119W, strain clb2, hits give low values 0.988 | S. cerevisiae deletion strains, locus YPR141C, strain kar3, hits give low values 0.995 | S. cerevisiae deletion strains, locus YPR163C, strain tif3, hits give low values 0.994 | S. cerevisiae deletion strains, locus YPR167C, strain met16, hits give low values 1 | S. cerevisiae deletion strains, strain wtn01, hits give low values 0.989 | S. cerevisiae strains, strain wild type, hits give low values 1.01
